This is a sample that favours compounds with a hit; in the whole collection about 18% have one here.
RORgamma inh: ROR gamma (mouse) transcription inhibition; Potency, µM (doses to about 53.6 µM), for inactives: top-dose activity change, negative = inhibition, actives largely listed as inhibitors; 310,000 tested, 5.4% active; P51450; Drosophila S2 Gal4-RORgamma UAS-luciferase reporter, 20 h; also: potency is read from the fitted curve at half-maximal effect; nearly all actives have a fitted effect of over 60% in size
Target sequence (P51450 whole entry, looked up, the tested form may be a part): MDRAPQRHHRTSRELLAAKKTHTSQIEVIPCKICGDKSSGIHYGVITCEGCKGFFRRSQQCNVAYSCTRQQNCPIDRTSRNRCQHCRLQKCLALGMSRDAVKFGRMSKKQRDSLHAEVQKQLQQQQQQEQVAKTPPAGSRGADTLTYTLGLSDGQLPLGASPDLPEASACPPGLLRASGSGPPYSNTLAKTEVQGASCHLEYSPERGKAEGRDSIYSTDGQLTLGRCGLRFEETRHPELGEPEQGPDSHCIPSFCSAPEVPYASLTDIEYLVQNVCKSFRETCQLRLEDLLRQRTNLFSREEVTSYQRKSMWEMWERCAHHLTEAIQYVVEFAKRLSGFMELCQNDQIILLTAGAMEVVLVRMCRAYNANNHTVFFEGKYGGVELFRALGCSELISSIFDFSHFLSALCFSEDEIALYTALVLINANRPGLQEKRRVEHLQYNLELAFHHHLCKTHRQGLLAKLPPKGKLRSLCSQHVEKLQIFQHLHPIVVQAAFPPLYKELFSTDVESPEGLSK
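Drosophila S2 cells stably expressing Gal4-DBD/mouse RORγ fusion under metallothionein promoter plus UAS-luciferase; compound 1 h, then 700 uM CuSO4 induction for 20 h at ambient temperature; inhibition read as reduced luminescence.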
LDHA inh: inhibitors of human lactate dehydrogenase A. P00338. purified LDHA, NADH/diaphorase-resazurin fluorescence; active compounds read low. activity change, % (values are at about 110 or 230 µM). 480,000 tested, 0.15% active; in the data active = activity change below about -30%; inconclusive = mostly about -25% to -30%;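 also: plate controls were DMSO wells for no effect and wells without enzyme for full effect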
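Human LDH5 (2 nM) was incubated with 0.06 mM NADH and 0.2 mM pyruvate for 5 min at room temperature in Tris pH 7.4. Remaining NADH was coupled through diaphorase/resazurin, and resorufin fluorescence was read at 0 and 20 min.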
IL1B secr inh: blocks inflammasome-driven IL-1 beta release; 360,000 tested, 4.7% active; AID 743279; activity change, % at 57.5 µM; THP-1 LPS/ATP IL-1B secretion, AlphaLISA, 16 h; active compounds read low; in the data active = activity change below about -50%; inconclusive = mostly about -30% to -49%
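Secreted IL-1B measured by AlphaLISA bead assay after 16 h compound exposure of THP-1 cells; compounds (final up to 57.5 uM) added 1 h before LPS (250 ng/mL) and ATP (1.25 mM) stimulation; lower signal means less secretion.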
DT40 TDP1 no CPT: qHTS for Inhibitors of human tyrosyl-DNA phosphodiesterase 1 (TDP1): qHTS in cells in absence of CPT; DT40 Tdp1-/- hTDP1 cells, no CPT, ATP luminescence, 48 h; Potency, µM (highest dose often 46.2 µM), for inactives: at the highest dose activity change, negative = growth inhibition, hits mostly inhibitors; 420,000 tested, 15% active; AID 686978, 2013; also: potency is read from the fitted curve at half-maximal effect; nearly all actives have a fitted effect of over 55% in size
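A cellular qHTS used chicken DT40 cells lacking endogenous Tdp1 but carrying stably transfected human TDP1. Compounds were applied without camptothecin, and cell growth kinetics were judged by ATP-dependent luminescence after ≥48 hr.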
TDP1 cell CPT: DT40-hTDP1 cell growth loss with CPT. chicken DT40 Tdp1-/-;hTDP1 cells + 20 nM CPT, ATP luminescence, 48 h. 420,000 tested, 12% active. Potency, µM (top dose mostly 46.2 µM), for the others: top-dose activity change, negative = growth inhibition, most hits filed as inhibitors; also: potency is read from the fitted curve at half-maximal effect; nearly all actives have a fitted effect of over 55% in size
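Chicken DT40 Tdp1-/- cells stably complemented with human TDP1 were seeded at 400 cells/well in medium containing 20 nM camptothecin, exposed to pin-transferred compounds, and grown at 37 °C for at least 48 hr. Viability was read as ATP luminescence.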
VP16 counter: inhibits Gal4-VP16 luciferase reporter, ROR gamma counter-screen | Drosophila S2 Gal4-VP16 UAS-luciferase, luminescence, 20 h | Potency, µM (titrated, usually from 53.6 µM), without a hit: top-dose activity, negative = inhibition, most hits filed as inhibitors | 310,000 tested, 3.5% active | AID 2546;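 also: Gal4-VP16 expression switched on by copper sulfate through the metallothionein promoter; potency is read from the fitted curve at half-maximal effect; nearly all actives have a fitted effect of over 50% in size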
An asterisk follows results filed as active; ? = inconclusive; nt = no result given; [ ] = another dose, or the depositor's remark. Unless noted, calls follow the shape of the dose curve; as a rule, active = well fitted curve in the direction sought with a large enough effect; inconclusive = small, poorly fitted or top-dose-only effect, or another doubt; inactive = no such curve, though single readings can be large; an effect the other way counts as inactive or inconclusive. Unless noted, % is scaled to controls: 0 for no effect and ±100 for the full control effect.

SMILES | RORgamma inh | LDHA inh | IL1B secr inh | DT40 TDP1 no CPT | TDP1 cell CPT | VP16 counter
COCCOc1ccc(C(C)NC(=O)Cc2cccs2)cc1OC (stereo unspecified) | nt | 3.2 | nt | nt | nt | nt
COc1ccc(OC)c(/C=C2\Oc3cc(OS(=O)(=O)c4ccc(C)cc4)ccc3C2=O)c1 | nt | 1.9 | nt | nt | nt | nt
CCc1cccc(C)c1Nc1c(-c2ccccc2O)nc2cnccn12 | nt | 6.2 | nt | nt | nt | nt
Cc1ccccc1CSc1nc2sc(C)c(C)c2c(=O)n1CCCN1CCOCC1 | nt | 15.9 | nt | nt | nt | nt
O=C(CSc1nc(C(F)(F)F)cc(=O)[nH]1)N1CCC(Cc2ccccc2)CC1 | nt | 0.1 | -19.3 | 11.6µM* | -10.9% | nt
Fc1ccc(CCNC(=S)NCc2ccc(Cl)cc2)cc1 | nt | 1.9 | nt | nt | nt | nt
Cc1ccc(S(=O)(=O)N2CCN(c3nc(-c4ccccc4)nc4ccccc34)CC2)cc1 | nt | -6.5 | nt | -16.2% | 6.8% | nt
CCOC(=O)C1=CN(Cc2cccc(Br)c2)S(=O)(=O)N(CC)C1C (stereo unspecified) | nt | 6.5 | -20.3 | ? | ? | nt
CCNC(=O)C1CC(=O)N(Cc2ccc3c(c2)OCO3)C(=Nc2ccc(F)cc2)S1 (stereo unspecified) | -26.9% | -11.7 | 1.7 | -21.0% | -24.2% | -11.1%
COc1ccccc1NC(=O)c1ccc(NC(=O)COC(=O)C2CC2C)cc1 (stereo unspecified) | 3.4% | -4.2 | ? | ? | -13.1% | -8.7%
Cc1ccc2c(CC(=O)Nc3ccccc3C(F)(F)F)coc2c1C | nt | -1.6 | nt | -5.5% | -5.7% | nt
OCCC1CN(Cc2cccn2-c2nccs2)CCN1Cc1ccc(F)c(F)c1 (stereo unspecified) | -3.5% | 0.2 | -6.2 | 18.4µM* | 13µM* | -6.0%
COc1cccc(-c2cc(C(=O)NCC3CCCO3)c3cc(C)cc(C)c3n2)c1 (stereo unspecified) | 19.4% | -3.5 | -9.2 | 25.9µM* | 23.1µM* | -11.1%
Cc1ccc(S(=O)(=O)N2CCC(=O)N([C@H](COCc3ccc(C(F)(F)F)cc3)Cc3ccccc3)CC2)cc1 | 34.3%[40.7 µM] | 0.8 | 0.0 | ? | ? | 5.7%[40.7 µM]
Cc1ccc2cc(CN(CCN3CCCC3)C(=O)Nc3ccc(F)cc3)c(=O)[nH]c2c1C | -16.2% | -0.7 | ? | 18.4µM* | 23.1µM* | -0.6%
Cc1ccccc1OCCN1C(=O)c2ccccc2C1=O | 13.5% | 0.6 | 27.1 | -4.4% | -12.6% | 0.0%
CC(=O)c1c(O)cc(C)n(Nc2nc(C)cc(C)n2)c1=O | -43.7% | -6.3 | 84.5 | ? | 18.4µM* | 0.2%
CCCc1ccc2oc(C(=O)NCCN3CCCC(O)C3)c(C)c2c1 (stereo unspecified) | nt | -9.9 | -66.3* | ? | ? | nt
CCCNC(=O)C1CCN(S(=O)(=O)c2ccc(-c3nn[nH]n3)cc2)CC1 | 25.8% | -6.6 | 14.3 | 0.0103µM* | 11.6µM* | 1.4%
NC(=O)c1ccc(NC(=O)COC(=O)c2cc(=O)[nH]c3ccccc23)cc1 | nt | -1.8 | nt | nt | nt | nt
Nc1cccc(-c2c[nH]c3ncc(-c4cccnc4)cc23)c1 | nt | 3.7 | -55.0* | 20.6µM* | 8.2µM* | nt
CC(=O)N1CCC2(CC1)CCN(c1cccc(-c3ccccc3)c1)CC2 | 28.8% | nt | nt | 20.6µM* | ? | -9.7%
C/C(=N/NC(=O)c1cc2ccccc2cc1O)c1ccco1 | ? | 4.7 | 0.0 | 13µM* | 25.9µM* | ?
Cc1cccc(-n2cc(-c3ccccc3)c3c(N4CCOCC4)ncnc32)c1 | 14.3% | -8.6 | -66.9* | ? | ? | 2.5%
CC1CN(C(=O)c2ccc(NS(=O)(=O)c3ccc(C(C)(C)C)cc3)cc2)CC(C)O1 (stereo unspecified) | nt | 0.1 | 48.2 | 9.2µM* | 14.6µM* | nt
SMILES | RORgamma inh | LDHA inh | IL1B secr inh | DT40 TDP1 no CPT | TDP1 cell CPT | VP16 counter
CCN(CC)CC(O)c1ccc2ccc3ccc(O)cc3c2c1 (stereo unspecified) | nt | 6.3 | -60.9* | ? | ? | nt
CCCN1C(=O)/C(=C/c2ccc(N3CCOCC3)cc2)NC1=S | 3.98µM* | -0.6 | 21.9 | 14.6µM* | ? | 7.94µM*
CCc1c(C)nc2cc(-c3cc(OC)cc(OC)c3)nn2c1N1CCCC1 | 7.08µM* | 5.5 | ? | 23.1µM* | 29.1µM* | 12.6µM*
COc1cc(/C=c2\s/c(=C\C(=O)C(C)(C)C)[nH]c2=O)cc(Cl)c1OC(C)C | nt | 17.7 | nt | nt | nt | nt
Cc1oc(-c2nc(C#N)c(NCCCN(C)C)o2)cc1S(=O)(=O)N1CCCCCC1 | nt | -18.1 | nt | nt | nt | nt
O=C(CSc1nc2ccccc2c(=O)[nH]1)N1CCN(c2ccccc2F)CC1 | -10.9% | -14.4 | 25.9 | 18.4µM* | ? | -3.0%
CNC(=S)Nc1ccc(Nc2ccccc2)cc1 | 11.2µM* | 0.4 | -2.6 | -18.1% | -26.0% | -1.5%
Cc1cc2c(n1-c1ccc(C(=O)NCCc3ccc(Cl)cc3)cc1)CCC(C)C2 (stereo unspecified) | nt | -1.7 | nt | 23.1µM* | 25.9µM* | nt
CC1(C(=O)Nc2cccc(NS(C)(=O)=O)c2)CCN1Cc1ccccc1OC(F)F (stereo unspecified) | nt | 0.7 | -22.1 | 16.4µM* | 23.1µM* | nt
COc1ccc2c(C)c(CCC(=O)Nc3ccc(OC)c(OC)c3)c(=O)oc2c1 | nt | 3.7 | nt | nt | nt | nt
Cc1ccc(C(=O)NC2(C(F)(F)F)N=C(c3ccccc3)N(Cc3ccccc3)C2=O)cc1 (stereo unspecified) | nt | 5.1 | nt | 25.9µM* | ? | nt
COc1ccc(OCCSc2nc3ccccc3c(=O)[nH]2)cc1 | 32.7% | -9.0 | -1.6 | ? | ? | 3.3%
Cc1cc(C)cc(NC(=S)NCc2ccc3c(c2)OCO3)c1 | nt | -0.9 | 8.5 | ? | ? | nt
Cc1cc(N2CCN(c3ccccc3)CC2)n2cc(-c3ccccc3)nc2n1 | 22.0% | -7.6 | -68.1* | 10.3µM* | ? | -18.7%
CCC1(CC)NC(=O)N(CC(=O)Nc2ccc(OCc3ccccc3)cc2)C1=O | nt | -1.9 | -2.6 | 18.4µM* | ? | nt
FC(F)(F)c1cc(NC2CCCCC2)ccn1 | ? | -14.8 | 16.5 | 29.1µM* | -15.8% | -8.9%
CCOc1ccc(NC(=S)N(CCN2CCOCC2)Cc2ccc3c(c2)CCCN3CC)cc1 | 6.31µM* | -0.2 | 0.0 | ? | ? | ?

Screening results: PubChem, National Center for Advancing Translational Sciences (NCATS)
